In PubChem BioAssay (NCI):
Compounds without any hit were thinned out: in the full panel of roughly 83,000, 20% have a hit.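 Method: cells in 96-well plates; compound added at one concentration; 48 h incubation; percent growth measured; values under 10 scored active.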 The source made the active and inactive calls.

Test system: A549/ATCC NSCLC
Test: NCI-60 one-dose screen, 48 h (100 = growth as untreated, 0 = no growth, -100 = all killed)
Conditions: 10 µM unless noted
Protocol: Growth inhibition of the A549/ATCC human Non-Small Cell Lung tumor cell line is measured as a screen for anti-cancer activity. Cells are grown in 96 well plates and exposed to the test compound for 48 hours. Compounds are tested at a single concentration, which is 10^-5 M for most compounds. The reported endpoint is percent growth (GI% or GIPRCNT), where numbers from 0 - 100% represent growth inhibition, and numbers from -100% - 0 represent cell death. For example, a value of 40 represents 60% growth inhibition. A value of 0 means no net growth occurred over the course of the experiment. A value of -40 indicates 40% of cells at the beginning of the experiment died by the end of the experiment. A value of -100 means all cells are dead at the end of the experiment.
NCI-60 Human Tumor Cell Lines Screen was performed using the standard one-dose NCI protocol, which is described in more detail at https://dtp.cancer.gov/discovery_development/nci-60/default.htm.
Compounds with GIPRCNT values below 10 were considered active. Activity score was based on GIPRCNT using the following formula: […]
Score is 0 for GIPRCNT values of 100 or above, 50 for GIPRCNT values of 0, and 100 for GIPRCNT values of -100.

Q: With `Cc1cc(NC(=O)NCCOc2ccc(N3C(N)=NC(N)=NC3(C)C)cc2Cl)ccc1S(=O)(=O)F` as the compound, how does the growth read?
A: 9.6% (active)

Q: With `NCCc1cc(O)c(O)cc1O` as the compound, how does the growth read?
A: 100% (inactive)

Q: For `CC1(C)CC2(CC(C)(C)c3cc(O)c(O)cc32)c2cc(O)c(O)cc21`, which growth is on record?
A: 97.2% (inactive)

Q: With `ClCCN(CCCl)c1ccc(/C=C\c2ccnc3ccccc23)cc1` as the compound, how does the growth read?
A: 71% (inactive)

Q: Which growth does the source give for `CCC1CN1P(=O)(OCCOC)N1CC1CC` (stereo not given) here?
A: 101% (inactive)

Q: `O=C(CC1(O)C(=O)Nc2ccc(F)cc21)c1ccc(C(=O)NCC2CCC3(CC2)OOC2(CCCCC2)OO3)cc1` (stereo not given) was tested. Which growth did it give?
A: -66.5% (active)

Q: Which growth does the source give for `NC(Cc1ccc(O)cc1)C(=O)N/N=C/c1ccc(N(CCCl)CCCl)cc1` (stereo not given) here?
A: 52.3% (inactive)

Q: For `COC1=CC(=O)OC(CCc2ccc3c(c2)OCO3)C1` (stereo not given), which growth is on record?
A: 96% (inactive)

Q: How did the growth turn out when `CC1(C)N=C(N)N=C(N)N1c1ccc(CCCCc2ccc(Cl)cc2S(=O)(=O)F)c(Cl)c1` was run?
A: 9.77% (active)

Q: How did the growth turn out when `CC(C)OC(=S)[S-].[Au+].c1ccc([PH+](c2ccccc2)c2ccccc2)cc1` was run?
A: 84.5% (inactive)

Q: How did the growth turn out when `O1[As]2O[As]3O[As]1O[As](O2)O3` was run?
A: 37.8% (inactive)

Q: For `[N-]=[N+]=NC(C(=O)O)c1ccccc1` (stereo not given), which growth is on record?
A: 95.2% (inactive)

Q: With `CNC(C)Cc1ccccc1` (stereo not given) (tested in a mixture with another compound) as the compound, how does the growth read?
A: 92.3% (inactive)

Q: For `CC(C)C1c2ccc(O)cc2Oc2nc(N)c(C#N)c(N)c21` (stereo not given), which growth is on record?
A: 91.4% (inactive)

Q: Which growth does the source give for `Oc1ccccc1OB(Oc1ccccc1O)N(CCCl)CCCl` here?
A: 67% (inactive)

Q: `S=P(N1CCCCCC1)(N1CC1)N1CC1` was tested. Which growth did it give?
A: 104% (inactive)

Q: `Fc1ccc(C2=NN(c3ccccc3)C(c3sc(N(CCCl)CCCl)nc3Cl)C2)cc1` (stereo not given) was tested. Which growth did it give?
A: 86.3% (inactive)

Q: For `CCOc1ccc(C(O)CN(C)Cc2ccccc2)cc1Cl` (stereo not given), which growth is on record?
A: 102% (inactive)

Q: Which growth does the source give for `COC(=O)C(=[N+]=[N-])C(=O)OC` here?
A: 99.3% (inactive)

Q: `CCN(CC)c1ccc(C=C2C(=O)NC(=S)NC2=O)cc1` was tested. Which growth did it give?
A: 89.2% (inactive)

Q: For `CCC(/C=C(C)/C=C/C(=O)c1c(O)c(-c2ccc(O)cc2)c[nH]c1=O)CO` (stereo not given), which growth is on record?
A: 90.2% (inactive)

Q: With `CC(C)(C)N(Cc1ccccc1)N=O` as the compound, how does the growth read?
A: 93.9% (inactive)

Q: For `N#CC1=C(N)Oc2cc3c(cc2C1c1cccs1)OCO3` (stereo not given), which growth is on record?
A: 36.8% (inactive)

Q: `CCOC(=O)/C=C(\C)Nc1ccc(N/C(C)=C/C(=O)OCC)c2c1Oc1ccccc1O2` was tested. Which growth did it give?
A: 106% (inactive)

Q: With `CC(/C=N/N=C(N)N)=N/N=C(N)N` as the compound, how does the growth read?
A: 106% (inactive)

Q: For `Cc1cc(C)nc(C)c1.[Cl][Hg][Cl]`, which growth is on record?
A: 97.2% (inactive)

Q: With `CCCCN(CCCC)CC(O)c1ccccc1` (stereo not given) as the compound, how does the growth read?
A: 104% (inactive)

Q: For `O=C1NC(=O)C(CN2C(=O)C3(c4ccccc42)[C@H](Cl)C(=O)N3c2ccccc2)C(=O)N1` (stereo not given in full), which growth is on record?
A: 77.3% (inactive)

Q: For `CSc1ccccc1NP1(=O)OCC(C)([N+](=O)[O-])CO1` (stereo not given), which growth is on record?
A: 95.9% (inactive)

Q: For `O=C(c1cccs1)C1NO[N+]([O-])=C1c1cccs1` (stereo not given), which growth is on record?
A: 86.9% (inactive)

Q: `C1CN1c1nc(N2CC2)nc(N2CC2)n1` was tested. Which growth did it give?
A: 59.8% (inactive)

Q: For `O=[N+]([O-])c1ccccc1N1CCNCC1`, which growth is on record?
A: 95% (inactive)

Q: `O=C(O)C1[O][Sb][O]C1C(=O)O` (stereo not given) was tested. Which growth did it give?
A: 103% (inactive)

Q: With `C[C@@H]1O[C@@H](O[C@H]2CC[C@@]3(C)[C@H](CCC4[C@@H]3C(O)C[C@]3(C)[C@@H](c5ccc(=O)oc5)CC[C@]43O)C2)[C@H](O)[C@H](O)[C@H]1O` (stereo not given in full) as the compound, how does the growth read?
A: -83.6% (active)

Q: `CN1CCN(C(=O)COc2ccc(/C=C3\CC4C5CC=C6CC(Cl)CCC6(C)C5CCC4(C)C3=O)cc2)CC1` (stereo not given) was tested. Which growth did it give?
A: 65% (inactive)

Q: With `Nc1ccc([N+](=O)[O-])c2c1Oc1ccccc1O2` as the compound, how does the growth read?
A: 93.8% (inactive)

Q: `CCOC(=O)Nc1cc(Cl)c([N+](=O)[O-])c(NC(=O)OCC)n1` was tested. Which growth did it give?
A: 95.2% (inactive)

Q: For `CCCCCCCCCCOc1ccc(C(=O)Oc2ccc(CSP3(=O)OCC4OC(n5ccc(=O)[nH]c5=O)C(F)C4OP(=O)(O)OCC4OC(n5cnc6c(N)ncnc65)C(F)C4O3)cc2)cc1` (stereo not given), which growth is on record?
A: 85.9% (inactive)

Q: `O=C(CF)N(O)c1ccc(/C=C/c2ccccc2)cc1` was tested. Which growth did it give?
A: 36.4% (inactive)

Q: For `CC[C@]12C=CCN3CC[C@@]4(c5ccc(OC)cc5N(C)[C@H]4[C@@](O)(C(=O)OC)[C@@H]1OC(=O)CCCN1CCN(CCCC(=O)O[C@@H]4[C@]5(CC)C=CCN6CC[C@@]7(c8ccc(OC)cc8N(C)[C@H]7[C@@]4(O)C(=O)OC)[C@@H]65)CC1)[C@@H]32`, which growth is on record?
A: -81.4% (active)
